This is an account of results in PubChem BioAssay AID720518 (National Center for Advancing Translational Sciences (NCATS), 2013).

Results filed as inconclusive are left out. Where a call stands in place of a potency, no number is given. The source made the active and inactive calls. The call rests on the fitted dose curve.

The nature of the test: qHTS for Inhibitors of Cell Surface uPA Generation: Wild-type Protective Antigen (WT-PrAg) Counterscreen for Cherry-picked Compounds. The note with it: cells, WT protective antigen toxicity counterscreen; series mostly up to 115 µM. (Quantitative high-throughput screening tests each substance at several concentrations.)
As to `Cc1nc2ccc(Br)cn2c1C(=O)N/N=C\c1ccccc1Cl`, the Potency entry was “inactive”.

`Cc1cc(C)cc(NC(=O)Cc2ccc(NC3=NC4CS(=O)(=O)CC4S3)cc2)c1` (stereo not given): the Potency entry was “inactive”.

On to `Cc1cccc(CNc2ccc(C(CC(N)=O)NC(=O)c3cccc(Br)c3)cc2[N+](=O)[O-])c1` (stereo not given), for which the Potency result is “inactive”.

Take `C/C(=N\NC(=O)c1ccccc1)c1c(C)[nH]n(-c2ccccc2)c1=O`: the Potency result was “inactive”.

`Oc1c(N=NC(=S)Nc2ccccc2F)c2ccccc2n1Cc1ccccc1Cl`: the Potency entry is “inactive”.

As for `COc1ccc(C2=Nc3ccccc3C2(O)CCN2C(=O)c3ccccc3C2=O)cc1` (stereo not given), the Potency result is “inactive”.

On to `[N-]=[N+]=NC1C[C@H](n2ccc(=O)[nH]c2=O)O[C@@H]1CO` (stereo not given in full), for which the Potency result was “inactive”.

In the case of `O=C(O)CNS(=O)(=O)c1ccc2c(c1)Cc1cc(S(=O)(=O)NCC(=O)O)ccc1-2`, the Potency result was “inactive”.

For `COc1ccc2nc(SC(C)C(=O)NC3(C#N)CCCCC3)[nH]c2c1` (stereo not given), the Potency result is “inactive”.

For `Oc1ccc(/C=N/Nc2cccc(Cl)n2)c(O)c1`, the Potency entry is “inactive”.

In the case of `C=CCOC(=O)C1=C[C@@H](c2coc3ccccc3c2=O)C[C@@H](OCc2ccc(CO)cc2)O1`, the Potency entry is “inactive”.

Consider `CC(=O)Nc1nc2ccccc2[nH]1`, for which the Potency result was “inactive”.

Regarding `O=C(c1ccco1)N1CCN(c2ncccn2)CC1`, the Potency result is “inactive”.

Turning to `Cc1cccc(N2C(=O)c3cccc(Oc4ccc(Cl)cc4)c3C2=O)c1`, the Potency entry is “inactive”.

Consider `CC(=O)Nc1c2c(nn1-c1cccc(C)c1)CSC2`, for which the Potency result is “inactive”.

Regarding `COC(=O)c1ccc(CN2CCCC(CNC(=O)Cc3ccc(OC)cc3)C2)cc1` (stereo not given), the Potency entry was “inactive”.

In the case of `C=CCc1cc(S(=O)(=O)c2ccc(O)c(CC=C)c2)ccc1O`, the Potency entry is “inactive”.

With `COc1ccc(-c2cccc(-c3cc(=O)oc4cc(OC)c(OC)c(OC)c34)c2)cc1`, the Potency entry is “inactive”.

For the molecule `CCN1CCN(Cc2ccc(NC(=O)c3cc(NC(=O)c4cncc(-c5cccs5)c4)cc(OC)c3)cc2C(F)(F)F)CC1`, the Potency entry was “inactive”.

On to `O=C(Nc1ccc(N2CCOCC2)cc1)c1ccc(Cl)c(S(=O)(=O)N2CCCC2)c1`, for which the Potency entry is “inactive”.

Turning to `CC1=CC(C)C(C[N+]2(C)CCCCC2)C(C)C1` (stereo not given), the Potency entry was “inactive”.

Regarding `CCc1nc(SCC(N)=O)c2c(=O)n(C)c(=O)n(C)c2n1`, the Potency result was “inactive”.

Turning to `O=C(CN1C(=O)CSCC1=O)NCc1ccc(F)cc1`, the Potency result was “inactive”.

As to `COc1cccc(NC(=O)N2C3CCCC2CC(NC(C)=O)C3)c1` (stereo not given), the Potency entry is “inactive”.

As for `O=C(CN1CCN(Cc2ccc(Cl)cc2)C1=O)NCc1cccs1`, the Potency entry is “inactive”.

As for `COc1ccccc1N=Nc1c(C)[nH]n(-c2ccccc2)c1=O`, the Potency entry was “inactive”.

Consider `NC(=O)c1cc2ccncc2c2ccccc12`, for which the Potency result is “inactive”.

As to `CCNC(=S)NNC(=O)C(c1ccccc1)c1ccccc1`, the Potency entry is “inactive”.

As for `CCCC1=NN(C(=O)Cc2ccc(OC)cc2)C(O)(C(F)(F)F)C1` (stereo not given), the Potency entry is “inactive”.

In the case of `Cc1ccnc(NS(=O)(=O)c2ccc(NC(=O)C3C4C=CC(C4)C3C(=O)O)cc2)n1` (stereo not given), the Potency entry was “inactive”.

In the case of `NS(=O)(=O)c1ccc(CCNC(=O)c2ccc(Cl)s2)cc1`, the Potency entry is “inactive”.

For `COC(=O)[C@H](CC(C)C)N(Cc1ccccc1)S(=O)(=O)N(Cc1ccc(OC)cc1)[C@@H](CC(C)C)C(=O)OC`, the Potency result is “inactive”.

In the case of `C[C@H]1CN([C@@H](C)CO)C(=O)c2cc(NS(=O)(=O)c3ccc(Cl)cc3)ccc2O[C@@H]1CN(C)CC1CCCCC1`, the Potency entry is “inactive”.

On to `CCOC(=O)C1CCN(S(=O)(=O)c2c[nH]c(=O)[nH]c2=O)CC1`, for which the Potency entry was “inactive”.

`COc1ccccc1N1CCN(Cc2ccc(SC)cc2)CC1`: the Potency result was “inactive”.

Take `O=C(O)C(Nc1nc(C(F)(F)F)nc2ccccc12)c1ccccc1` (stereo not given): the Potency entry was “inactive”.

`CN(CC(=O)NCc1ccco1)CC(=O)Nc1c(Cl)cccc1Cl`: the Potency entry is “inactive”.

Consider `N#C/C(N=Nc1ccccc1O)=N\Nc1ccccc1O`, for which the Potency result is “inactive”.

For `Cc1cc(-c2ccccc2)nc(N/N=C/c2ccc(N(C)C)cc2)n1`, the Potency result was “inactive”.

As to `Cc1noc(C)c1COc1ccc(C(=O)N2CCN(S(=O)(=O)c3ccc(Cl)cc3)CC2)cc1`, the Potency result was “inactive”.
